# Measurements reported in PubChem BioAssay (NCATS).
# Results filed as inconclusive are left out. Where a call stands in place of a potency, no number is given. Active and inactive are the calls of the source. Unless noted, the call rests on the fitted dose curve; in most records, active means well fitted curve in the direction sought with a large enough effect; inconclusive means small, poorly fitted or top-dose-only effect, or another doubt; inactive means no such curve, though single readings can be large; an effect the other way counts as inactive or inconclusive.
# Experiments:
# [1] = NCATS anti-infectives library activity on HEK293 viability as a counter-qHTS vs the C. elegans viability qHTS (AID 1745854)
# Outline: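 HEK293 cells, 1500 per well, exposed 24 hr at 37C in 5% CO2 to compounds in a 1:5 titration, up to 41.7 uM final. Viability read as CellTiter-Glo luminescence after 10 min at room temperature.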
# [2] = Primary qHTS for inhibitors of nuclear receptor binding SET domain protein 2 (NSD2) in an isogenic RCH-ACV NSD2 p.E1099K mutant (9B) (AID 1645876); further: nearly all actives have a fitted effect of over 70% in size; further: potency means the concentration at half of the fitted maximal effect
# [3] = Primary qHTS for inhibitors of nuclear receptor binding SET domain protein 2 (NSD2) in an RCH-ACV wild type WT cells (2C) (AID 1645877); further: nearly all actives have a fitted effect of over 70% in size; further: potency means the concentration at half of the fitted maximal effect
# [4] = target: Cytochrome P450 1A2 (Homo sapiens) (UniProt P05177); experiment: p450-cyp1a2 (AID 410; calls by dose curve; further: potency means the concentration at half of the fitted maximal effect)
# Outline: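 Human CYP1A2 (20nM) demethylated Luciferin-ME at its Km (100uM) in 100mM KPO4. After 10 min compound preincubation, NADPH regeneration ran the reaction 60 min at room temperature. Luciferin was read by luminescence, normalized to 57 uM furafylline.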
# [5] = target: Mitogen-activated protein kinase 10 (Mus musculus) (UniProt Q61831); experiment: JNK3 AlphaScreen Assay (AID 530; active means well fitted curve in either direction with a large enough effect, not every such curve was filed as active;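 further: kinase came from lysate of stimulated human HepG2 cells; signal reports phosphorylation of biotinylated GST-cJun 1-79 at Ser73 with 10 µM ATP; series mostly up to about 57 µM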)
# Outline: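 JNK3 came from HepG2 lysates pre-activated with IL-1beta and TNF-alpha and phosphorylated biotinylated GST-cJun (1-79) at 10 uM ATP, pH 7.6, room temperature. Compounds were titrated. AlphaScreen signal used anti-phospho-cJun (Ser73) antibody.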
# [6] = target: 3',5'-cyclic-AMP phosphodiesterase 4B (Homo sapiens) (UniProt Q07343); experiment: qHTS Assay for Inhibitors of PDE-IV (AID 607; active means well fitted activation curve with a large enough effect in the main read-out, with a control signal flat, not every such curve was filed as active)
# Outline: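 ACTOne HEK293 cells carry a modified cAMP-gated CNG channel and express endogenous PDE4; plated 1000 cells/well, compounds up to 22.9 uM final. Membrane-potential dye fluorescence (ex 535/em 590) was read; parental cells received 10 uM forskolin + 100 uM RO 20-1724.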
# [7] = Confirmatory qHTS for small molecule stabilizers of the endoplasmic reticulum resident proteome: Secreted ER Calcium Modulated Protein (SERCaMP) assay (AID 1508628);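 further: SH-SY5Y cells given compound 16 h then thapsigargin 100 nM for 4 h; series mostly up to about 76 µM; nearly all actives have a fitted effect of over 40% in size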
# Outline: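 We seeded SH-SY5Y-GLuc-SERCaMP cells, added compounds (three concentrations in the primary run, eleven up to 76.6 uM in confirmation), incubated 16 h, depleted ER calcium with thapsigargin, and read luciferase 4 h later.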
# [8] = target: Cytochrome P450 3A4 (Homo sapiens) (UniProt P08684); experiment: qHTS Assay for Activators of Cytochrome P450 3A4 (AID 885); further: nearly all actives have a fitted effect of over 65% in size
# Outline: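 20nM CYP3A4 + 25uM Luciferin-PPXE (=KM), 200mM KPO4; cpd 10 min RT; NADPH regen, 60 min RT; stop w/ detection buffer, 20 min; luminescence. Normalized to 57 uM ketoconazole.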
# [9] = target: Cytochrome P450 2D6 (Homo sapiens) (UniProt P10635); experiment: qHTS Assay for Inhibitors and Substrates of Cytochrome P450 2D6 (AID 891); further: potency means the concentration at half of the fitted maximal effect; nearly all actives have a fitted effect of over 60% in size
# Outline: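 Human CYP2D6 (5 nM) with 30 uM Luciferin-ME EGE (at Km) in 100 mM KPO4, compound preincubated 10 min, then NADPH regeneration system for 60 min at room temperature. Luciferin read by luminescence; normalized to 1.43 uM quinidine.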
# [10] = target: Cytochrome P450 3A4 (Homo sapiens) (UniProt P08684); experiment: qHTS Assay for Inhibitors and Substrates of Cytochrome P450 3A4 (AID 884); further: series mostly up to about 57 µM; nearly all actives have a fitted effect of over 50% in size
# Outline: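 20 nM human CYP3A4 with 25 uM Luciferin-PPXE (at KM) in 200 mM KPO4, preincubated 10 min with compound; NADPH regeneration started a 60 min RT reaction. Luciferin detected by luminescence, normalized to 57 uM ketoconazole as full inhibition.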
# [11] = tested on: Zika virus NS2B-NS3 protease (linked); experiment: 384 well plate NINDS AMC confirmatory qHTS for Zika virus inhibitors (AID 1347163);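 further: linked protease at 5 30 or 60 nM final depending on run; fluorescence of AMC released from Ac-VKTGKR-AMC peptide cleaved by the protease; top concentration of the series differs between compounds; nearly all actives have a fitted effect of over 50% in size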
# Outline: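 Linked protease 5/30/60 nM final; cpds up to 1 mM final, ~15 min preinc. Substrate Ac-VKTGKR-AMC 30 microM final. RT, dark, 25 min; FI ex 355/em 460; normalized to no-enzyme/no-inhibitor ctrls.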
# [12] = tested on: Zika virus NS2B-NS3 protease (linked construct); experiment: 384 well plate NINDS Rhodamine confirmatory qHTS for Zika virus inhibitors (AID 1347164);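 further: fluorescence from protease cleavage of Ac-LKRR-rhodamine 110 substrate; top concentration of the series differs between compounds; nearly all actives have a fitted effect of over 65% in size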
# Outline: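 Fluorescence read at ex 485 nm/em 538 nm, 25 min after adding 10 microM Ac-LKRR-Rd substrate at room temperature in the dark; signal normalized to no-enzyme and no-inhibitor controls. Enzyme final 5, 30 or 60 nM; compounds, ~15 min preincubation.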
# [13] = Confirmation and Secondary Assay for Modulators of Hemoglobin Beta Chain Splicing at IVS2 654 locus (AID 910);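 further: per-well total GFP intensity by laser scanning cytometry after 2-day treatment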
# Outline: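 HeLa cells stably carrying EGFP interrupted by mutant beta-globin IVS2-654 intron (CMV-driven) were treated with compound for 2 days at 37C; corrected splicing was scored as total peak GFP intensity per well (488 nm excitation, 500-520 nm emission).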
# [14] = Confirmation and Secondary Assay for Modulators of Hemoglobin Beta Chain Splicing at IVS2 705 locus (AID 930);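 further: HeLa cells stably expressing the EGFP-705 splicing reporter; GFP fluorescence per well restored by corrected splicing of the IVS2-705 intron in EGFP; series mostly up to about 46 µM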
# Outline: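 HeLa EGFP-705 reporter; 500 cells/well, o/n 37C 5% CO2; cpd 2 d; 488 ex/500-520 em laser scan; total peak GFP intensity/well. Ref: 500 nM […] antisense PNA.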
# [15] = target: Glutathione peroxidase 1 (Homo sapiens) (UniProt P07203); experiment: Primary qHTS Assay for Inhibitors of Recombinant Selenoprotein Glutathione Peroxidase 1 (GPX1) (AID 1845191); further: nearly all actives have a fitted effect of over 65% in size
# Outline: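 Recombinant GPX1 (10 nM final) was preincubated with compound for 30 min at room temperature, then reacted with 1 mM GSH, 0.5 mM CHP, 0.5 mM NADPH and 100 nM glutathione reductase; NADPH fluorescence (340/450 nm) was read at 0 and 15 min.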
# Cytochrome P450 2D6 (Homo sapiens), sequence (P10635 whole entry, looked up): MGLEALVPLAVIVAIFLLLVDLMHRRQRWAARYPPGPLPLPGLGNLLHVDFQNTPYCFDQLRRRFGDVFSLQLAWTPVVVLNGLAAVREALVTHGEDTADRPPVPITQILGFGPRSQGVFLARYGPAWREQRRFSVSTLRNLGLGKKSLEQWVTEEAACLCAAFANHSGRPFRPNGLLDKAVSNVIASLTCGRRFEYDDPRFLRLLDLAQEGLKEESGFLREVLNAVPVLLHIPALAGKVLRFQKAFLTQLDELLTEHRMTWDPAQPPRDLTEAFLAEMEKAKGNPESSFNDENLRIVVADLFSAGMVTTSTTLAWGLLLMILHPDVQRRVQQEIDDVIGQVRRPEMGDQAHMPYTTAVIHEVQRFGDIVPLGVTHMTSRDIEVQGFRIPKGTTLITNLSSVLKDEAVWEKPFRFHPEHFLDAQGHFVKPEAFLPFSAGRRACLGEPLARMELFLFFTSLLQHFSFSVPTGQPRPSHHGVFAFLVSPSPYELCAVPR
# Cytochrome P450 3A4 (Homo sapiens), sequence (P08684 whole entry, looked up): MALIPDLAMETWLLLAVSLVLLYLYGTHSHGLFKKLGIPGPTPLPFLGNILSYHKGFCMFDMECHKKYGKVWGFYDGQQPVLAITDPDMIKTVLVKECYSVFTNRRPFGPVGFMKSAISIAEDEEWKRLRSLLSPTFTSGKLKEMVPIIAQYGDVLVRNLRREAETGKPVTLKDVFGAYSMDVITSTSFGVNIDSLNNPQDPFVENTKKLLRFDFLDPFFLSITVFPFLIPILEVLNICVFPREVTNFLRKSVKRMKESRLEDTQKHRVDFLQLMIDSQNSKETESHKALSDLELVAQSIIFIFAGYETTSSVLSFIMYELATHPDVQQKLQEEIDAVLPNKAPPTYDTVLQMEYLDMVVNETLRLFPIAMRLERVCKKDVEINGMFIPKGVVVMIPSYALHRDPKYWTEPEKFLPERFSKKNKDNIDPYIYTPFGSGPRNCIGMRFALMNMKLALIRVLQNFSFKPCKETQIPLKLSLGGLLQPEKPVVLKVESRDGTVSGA
# Cytochrome P450 1A2 (Homo sapiens), sequence (P05177 whole entry, looked up): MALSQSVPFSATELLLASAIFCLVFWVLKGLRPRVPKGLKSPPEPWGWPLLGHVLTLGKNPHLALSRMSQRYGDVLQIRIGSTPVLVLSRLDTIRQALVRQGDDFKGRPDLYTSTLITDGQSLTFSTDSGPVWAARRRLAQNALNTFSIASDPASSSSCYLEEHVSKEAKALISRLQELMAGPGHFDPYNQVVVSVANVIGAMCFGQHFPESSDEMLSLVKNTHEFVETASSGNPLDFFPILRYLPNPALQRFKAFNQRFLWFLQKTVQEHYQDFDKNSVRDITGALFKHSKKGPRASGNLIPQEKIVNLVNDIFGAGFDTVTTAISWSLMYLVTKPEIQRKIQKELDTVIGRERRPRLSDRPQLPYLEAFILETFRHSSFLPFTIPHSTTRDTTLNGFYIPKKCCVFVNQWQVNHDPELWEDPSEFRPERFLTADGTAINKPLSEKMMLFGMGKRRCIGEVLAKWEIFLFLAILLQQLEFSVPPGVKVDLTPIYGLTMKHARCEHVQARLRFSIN
# 3',5'-cyclic-AMP phosphodiesterase 4B (Homo sapiens), sequence (Q07343 whole entry, looked up): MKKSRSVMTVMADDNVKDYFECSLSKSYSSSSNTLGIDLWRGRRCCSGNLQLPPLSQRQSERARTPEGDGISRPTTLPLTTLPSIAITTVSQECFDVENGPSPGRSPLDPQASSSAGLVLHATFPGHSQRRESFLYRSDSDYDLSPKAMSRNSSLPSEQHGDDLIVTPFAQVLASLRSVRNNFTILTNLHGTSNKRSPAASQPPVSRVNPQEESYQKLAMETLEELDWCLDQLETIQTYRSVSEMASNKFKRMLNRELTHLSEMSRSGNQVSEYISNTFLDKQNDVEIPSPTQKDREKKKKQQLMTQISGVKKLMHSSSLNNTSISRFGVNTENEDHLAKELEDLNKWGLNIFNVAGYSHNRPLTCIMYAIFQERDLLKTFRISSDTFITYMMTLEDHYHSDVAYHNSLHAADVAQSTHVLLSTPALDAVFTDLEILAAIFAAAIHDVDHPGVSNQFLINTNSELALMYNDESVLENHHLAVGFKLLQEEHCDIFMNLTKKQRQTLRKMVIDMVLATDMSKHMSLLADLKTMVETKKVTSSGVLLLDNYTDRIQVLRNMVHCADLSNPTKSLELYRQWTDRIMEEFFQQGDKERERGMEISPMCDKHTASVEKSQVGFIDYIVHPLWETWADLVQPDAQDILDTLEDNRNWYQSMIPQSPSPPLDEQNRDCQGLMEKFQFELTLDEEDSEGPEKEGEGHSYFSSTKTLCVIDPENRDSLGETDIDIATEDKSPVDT
# Glutathione peroxidase 1 (Homo sapiens), sequence (P07203 whole entry, looked up): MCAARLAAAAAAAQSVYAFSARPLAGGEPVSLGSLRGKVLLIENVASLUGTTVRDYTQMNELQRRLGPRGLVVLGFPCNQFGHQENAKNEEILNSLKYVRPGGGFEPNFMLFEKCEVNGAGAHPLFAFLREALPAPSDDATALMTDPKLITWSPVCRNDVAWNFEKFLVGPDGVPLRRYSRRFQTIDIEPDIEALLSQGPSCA
structure (smiles),measurement,setting,value
COc1c(O)cc2oc(-c3ccccc3)cc(=O)c2c1O,outcome,[1],inactive
CC1(C)CC[C@]2(C(=O)O)CC[C@]3(C)C(=CC[C@@H]4[C@@]5(C)C[C@@H](O)[C@H](O)C(C)(C)[C@@H]5CC[C@]43C)[C@@H]2C1,Potency,[2],inactive
same,Potency,[3],inactive
same,outcome,[1],inactive
N[C@@H](Cc1cc(CP(=O)(O)O)cc(-c2ccccc2Cl)c1)C(=O)O,Potency,[4],inactive
same,Potency,[5],inactive
same,Potency,[6],inactive
same,Potency,[7],inactive
CC(=O)ON(C(C)=O)S(=O)(=O)c1ccc(Cl)cc1,Potency,[4],inactive
same,Potency,[5],inactive
same,Potency,[6],inactive
CC(C)C[C@H](NC(=O)N1CCCCCC1)C(=O)N[C@H](Cc1cn(C)c2ccccc12)C(=O)N[C@H](Cc1ccccn1)C(=O)O,Potency,[5],inactive
same,Potency,[6],inactive
same,Potency,[8],inactive
CCCn1c(=O)c2[nH]c(-c3ccc(OCC(=O)Nc4ccc(C(C)=O)cc4)cc3)nc2n(CCC)c1=O,Potency,[5],inactive
CC1(C)CO[C@H](CC(=O)O)CN1,Potency,[5],inactive
same,Potency,[6],inactive
same,Potency,[9],6.3 nM (active)
CC[C@@](N)(C(=O)O)c1ccc(C(=O)O)cc1,Potency,[5],inactive
same,Potency,[6],inactive
N[C@@H](C(=O)O)[C@H](CC(=O)O)c1ccc(Cl)cc1,Potency,[4],inactive
same,Potency,[5],inactive
same,Potency,[6],inactive
same,Potency,[9],2510 nM (active)
CCCCNC(=O)[C@@H]1Cc2ccccc2N1C(=O)[C@H](N)CC,Potency,[4],20000 nM (active)
same,Potency,[5],inactive
CC(=O)N(O)[C@@H]1c2cc(C#N)ccc2OC(C)(C)[C@H]1O,Potency,[10],inactive
O=C(Nc1ccc(C(=O)OCc2cc(=O)n3nc(C4CC4)sc3n2)cc1)c1cccc(Cl)c1,Potency,[11],inactive
same,Potency,[12],inactive
CCOC(=O)[C@H](N)/C=C(\C)CP(=O)(O)O,Potency,[4],inactive
same,Potency,[5],inactive
same,Potency,[6],inactive
same,Potency,[9],2000 nM (active)
N[C@H](C(=O)O)c1cccc(O)c1,Potency,[5],inactive
O=C1NC(=NCc2cccs2)S/C1=C/c1ccc2ncccc2c1,Potency,[2],3660 nM (active)
same,Potency,[3],2910 nM (active)
CC1OC(OC2C(CO)OC(OC3C(CO)OC(O)C(O)C3O)C(O)C2O)C(O)C(O)C1NC1C=C(CO)C(O)C(O)C1O (stereo unspecified),Potency,[10],inactive
same,outcome,[13],inactive
same,outcome,[14],inactive
C[C@H](NC[C@H](O)CP(=O)(O)CC1CCCCC1)c1ccc(Cl)c(Cl)c1,Potency,[4],39800 nM (active)
same,Potency,[6],inactive
same,Potency,[8],inactive
CCN(CC)CCCCN1c2ccccc2Oc2ccc(Cl)cc21,Potency,[7],inactive
CC(=O)[C@H]1CCC2C3CCC4=CC(=O)CC[C@]4(C)C3[C@H](O)C[C@@]21C (stereo partly specified),Potency,[2],inactive
same,Potency,[3],inactive
same,Potency,[15],inactive
